# Experimental data: PubChem BioAssay AID489036 (National Center for Advancing Translational Sciences (NCATS), 2010)
# Results filed as inconclusive are left out. The source made the active and inactive calls. Calls come from the whole dose curve; as a rule, active = well fitted inhibition curve with a large enough effect; inconclusive = small, poorly fitted or top-dose-only effect, or effect the other way; inactive = flat fitted curve, though single readings scatter.
# Experiment: VP16 selectivity assay for inhibitors of ROR gamma transcriptional activity
# Text: NIH Molecular Libraries Probe Production Network [MLPCN] NIH Chemical Genomics Center [NCGC] MLPCN Grant: R03 DA026211-01 Assay Provider: Dan Littman, New York University Assay Overview: The retinoic acid-related orphan receptor (ROR) gamma is a transcription factor that has a central role in the differentiation of Th17 cells, a subset of T helper cells that secrete the inflammatory cytokines IL-17, IL-17F, and IL-22. Th17 cells have been implicated in graft versus host disease, autoimmune disease and asthma. ROR gamma is induced in naive T helper cells in the presence of TGF-beta combined with IL-6, IL-21, or IL-23, and thereafter directs the expression of the Th17 lineage cytokines. […] Small molecule inhibitors that inhibit components common to the RORgt and VP16 assays, such as the Gal4 DNA binding domain or the UAS luciferase reporter, will be active in both assays and thus scored as nonspecific.
# Assay Protocol Summary: For screening, 600 cells in 4 uL/well were dispensed into white solid 1536-well plates (Grenier) using a solenoid-based dispenser. […] After addition of 1.5 uL Photinus luciferase detection reagent, the plates were incubated 10 min at ambient temperature and then read by an ViewLux (Perkin Elmer) to detect luminescence.
row,SMILES,outcome
1,CC1OC(O[C@@H]2C(O)CC(O[C@@H]3C(O)C[C@@H](OC4CC[C@@]5(C)C6CC[C@]7(C)C(C8=CC(=O)OC8)C(O)C[C@@]7(O)[C@H]6CC[C@@H]5C4)OC3C)OC2C)CC(O)C1O (some centres not stated),inactive
2,CO[C@H]1[C@@H](O)CC(OC2[C@@H](O)CC(OC3[C@@H](O)C[C@H](OC4CC[C@@]5(C)C(CCC6C5CC(O)[C@]5(C)[C@H](C7=CC(=O)OC7)CCC65O)C4)O[C@@H]3C)O[C@@H]2C)O[C@@H]1C (some centres not stated),inactive
